# Assay results published in PubChem BioAssay (NCI).
# This is part of a sample that, as a whole, favours compounds with a hit. Of some 83,000 tested, about 20% had one in any assay.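 Single-concentration screen, 48 h exposure, 96-well plates. Endpoint: percent growth. Below 10 = active.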 Active and inactive are the calls of the source.
# Tested on: CCRF-CEM leukemia
# Test: NCI-60 one-dose screen, 48 h (100 = growth as untreated, 0 = no growth, -100 = all killed)
# Conditions: 10 µM unless noted
row,Structure (SMILES),growth
1,CC(C)(C)OC(=O)NC(CSCc1ccccc1)C(=O)ON1C(=O)CCC1=O (configuration not stated),96.7% (inactive)
2,Nc1cccc(Cl)c1N,71% (inactive)
3,C/C(=C\c1ccc(OCC(=O)O)c(Cl)c1Cl)[N+](=O)[O-],102% (inactive)
4,CCOC(=O)C1=C(C)NC(C)=C(C(=O)OCC)C1(C)C,94.4% (inactive)
5,N#C/C(=C1C=C/C(=N/O)C(Cl)=C/1)c1ccc(Cl)cc1,7.1% (active)
6,CCC(C)/C(=C\C#N)NCCCN/C(=C/C#N)C(C)CC (configuration not stated),97.4% (inactive)
7,Cn1ncc2c(Sc3ccc(Cl)cc3)ncnc21,95.3% (inactive)
8,O=C(CSC1CCc2ccccc21)N/N=C/c1ccccc1O (configuration not stated),18.2% (inactive)
9,O=C1C(Cl)=C(Nc2ccccn2)C(=O)c2ccccc21,56.4% (inactive)
10,Cc1ccc2nc(Cl)cc(=O)n2c1,94.4% (inactive)
11,CC1CCC(C)N(C)C1 (configuration not stated),93.9% (inactive)
12,CC(=O)Nc1nc(N)nc(NC(C)=O)c1N=O,112% (inactive)
13,COc1cc(C2CC(c3ccc4c(c3)OCO4)=NN2C(C)=O)cc(OC)c1OC (configuration not stated),16% (inactive)
14,O=C(c1ccccc1)C1OC1c1ccc([N+](=O)[O-])cc1 (configuration not stated),35.1% (inactive)
15,COc1ccc2c(c1)C(c1cc(OC)c3c(c1)OCO3)C1=C(COC1=O)N2 (configuration not stated),7.1% (active)
16,CC(=O)Nc1scc[n+]1Cc1ccccc1,90.1% (inactive)
17,C=C1CCC2C3(C)COC(c4ccccc4)OC3CCC2(C)C1/C=C/C1=CCOC1=O (configuration not stated),-46.7% (active)
18,CCN(CC)CCOc1ccc(Cl)c(C)c1,98.4% (inactive)

row,Structure (SMILES),growth
1,O=C(Oc1ccccc1[N+](=O)[O-])C1CCCN1C(=O)OCc1ccccc1 (configuration not stated),99.1% (inactive)
2,CC(=O)Nc1ccc(S(=O)(=O)n2ccc(-c3ccc4c(c3)CCC(C)(C)O4)n2)cc1,55.4% (inactive)
3,CC(C)(C)OC(=O)NCCc1ccc(N=C=S)cc1,30.2% (inactive)
4,COc1cc(C2CC(c3ccc4c(c3)OCO4)=NN2C=O)cc(OC)c1OC (configuration not stated),24.5% (inactive)
5,O=C1CCCCC1(c1ccccc1)c1ccccc1,101% (inactive)
6,Nc1nc(=O)c2ccccc2s1,92.2% (inactive)
7,CN1C=CN(Cc2ccc(-c3ccccn3)nc2)[CH-]1.CN1C=CN(Cc2ccc(-c3ccccn3)nc2)[CH-]1.[Au+3],6.2% (active)
8,COC(OC)c1ccccc1,119% (inactive)
9,C=C[C@@H]1C[C@H](O)Cc2cc(F)ccc2N1,-66% (active)
10,CN(C)c1ncnc2c1ccn2C1OC(CO)C(O)C1O (configuration not stated),10.7% (inactive)
11,NC1=NN(O)C2=CC([N+](=O)[O-])C=CC2=N1 (configuration not stated),104% (inactive)
12,O=C([O][Sn]([O]C(=O)c1ccccn1)([c]1ccccc1)[c]1ccccc1)c1ccccn1,18.1% (inactive)
13,C=C(C)[C@@H]1C[C@H](O)Cc2cc(F)ccc2N1,-62.7% (active)
14,CNC(=S)NNC(=O)C1CC1,97.3% (inactive)
15,CCOC(=O)C1CCNC(=O)C1=O (configuration not stated),93.7% (inactive)
16,COc1ccc(CNCCCN2C(=O)c3ccc4c5c(ccc(c35)C2=O)C(=O)N(CCCNCCCCNCCCN)C4=O)c(OC)c1OC,16.5% (inactive)
17,Cc1ccc(S(=O)(=O)C2=C3C(=C(c4ccccc4)c4ccccc43)CN(S(=O)(=O)c3ccc(C)cc3)C2)cc1,-7.65% (active)
18,COc1cc2c(c(OC)c1OC)-c1ccc(N)c(=O)cc1[C@@H](NC(C)=O)CC2,21.6% (inactive)

# Tested on: MOLT-4 leukemia
# Test: as above
# Conditions: 10 µM unless noted
row,Structure (SMILES),growth
1,C/C(=C\c1ccc(OCC(=O)O)c(Cl)c1Cl)[N+](=O)[O-],84.6% (inactive)
2,CCOC(=O)C1=C(C)NC(C)=C(C(=O)OCC)C1(C)C,97% (inactive)
3,N#C/C(=C1C=C/C(=N/O)C(Cl)=C/1)c1ccc(Cl)cc1,65.9% (inactive)
4,CCC(C)/C(=C\C#N)NCCCN/C(=C/C#N)C(C)CC (configuration not stated),99.4% (inactive)
5,Cn1ncc2c(Sc3ccc(Cl)cc3)ncnc21,95.8% (inactive)
6,O=C(CSC1CCc2ccccc21)N/N=C/c1ccccc1O (configuration not stated),2.59% (active)
7,CC1(c2ccc(Cl)cc2)OC(=O)CC(=O)O1,100% (inactive)
8,O=C1C(Cl)=C(Nc2ccccn2)C(=O)c2ccccc21,62.8% (inactive)
9,CCCCCCCCCCCCCCCCNC(=O)OC(C)C,7.03% (active)
10,Cc1ccc2nc(Cl)cc(=O)n2c1,106% (inactive)
11,CC1CCC(C)N(C)C1 (configuration not stated),92.5% (inactive)
12,CC(=O)Nc1nc(N)nc(NC(C)=O)c1N=O,113% (inactive)
13,COc1cc(C2CC(c3ccc4c(c3)OCO4)=NN2C(C)=O)cc(OC)c1OC (configuration not stated),36% (inactive)
14,O=C(c1ccccc1)C1OC1c1ccc([N+](=O)[O-])cc1 (configuration not stated),76.2% (inactive)
15,COc1ccc2c(c1)C(c1cc(OC)c3c(c1)OCO3)C1=C(COC1=O)N2 (configuration not stated),16.5% (inactive)
16,CC(=O)Nc1scc[n+]1Cc1ccccc1,94.1% (inactive)
17,C=C1CCC2C3(C)COC(c4ccccc4)OC3CCC2(C)C1/C=C/C1=CCOC1=O (configuration not stated),45.5% (inactive)
18,CCN(CC)CCOc1ccc(Cl)c(C)c1,99.8% (inactive)

row,Structure (SMILES),growth
1,O=C(Oc1ccccc1[N+](=O)[O-])C1CCCN1C(=O)OCc1ccccc1 (configuration not stated),83.5% (inactive)
2,CC(=O)Nc1ccc(S(=O)(=O)n2ccc(-c3ccc4c(c3)CCC(C)(C)O4)n2)cc1,50.7% (inactive)
3,CC(C)(C)OC(=O)NCCc1ccc(N=C=S)cc1,69% (inactive)
4,COc1cc(C2CC(c3ccc4c(c3)OCO4)=NN2C=O)cc(OC)c1OC (configuration not stated),45% (inactive)
5,O=C1CCCCC1(c1ccccc1)c1ccccc1,105% (inactive)
6,Nc1nc(=O)c2ccccc2s1,103% (inactive)
7,CN1C=CN(Cc2ccc(-c3ccccn3)nc2)[CH-]1.CN1C=CN(Cc2ccc(-c3ccccn3)nc2)[CH-]1.[Au+3],11.3% (inactive)
8,COC(OC)c1ccccc1,108% (inactive)
9,C=C[C@@H]1C[C@H](O)Cc2cc(F)ccc2N1,-34.3% (active)
10,CN(C)c1ncnc2c1ccn2C1OC(CO)C(O)C1O (configuration not stated),9% (active)
11,NC1=NN(O)C2=CC([N+](=O)[O-])C=CC2=N1 (configuration not stated),111% (inactive)
12,O=C([O][Sn]([O]C(=O)c1ccccn1)([c]1ccccc1)[c]1ccccc1)c1ccccn1,88.3% (inactive)
13,C=C(C)[C@@H]1C[C@H](O)Cc2cc(F)ccc2N1,-28.3% (active)
14,CNC(=S)NNC(=O)C1CC1,85.1% (inactive)
15,CCOC(=O)C1CCNC(=O)C1=O (configuration not stated),96.6% (inactive)
16,COc1ccc(CNCCCN2C(=O)c3ccc4c5c(ccc(c35)C2=O)C(=O)N(CCCNCCCCNCCCN)C4=O)c(OC)c1OC,14.4% (inactive)
17,Cc1ccc(S(=O)(=O)C2=C3C(=C(c4ccccc4)c4ccccc43)CN(S(=O)(=O)c3ccc(C)cc3)C2)cc1,-6.7% (active)
18,COc1cc2c(c(OC)c1OC)-c1ccc(N)c(=O)cc1[C@@H](NC(C)=O)CC2,20.7% (inactive)
